# Measured values taken from PubChem BioAssay (Tox21).
# Values without a mark were called inactive. Records with an inconclusive call do not appear. Where a call stands in place of a potency, no number is given. Active and inactive are the calls of the source. Unless noted, calls follow the shape of the dose curve; as a rule, active = well fitted curve in the direction sought with a large enough effect in the repeat runs; inconclusive = weak or mixed curves; inactive = no such curve, though single readings can be large; an effect the other way counts as inactive or inconclusive.
# Experiments:
# [1] = qHTS assay for small molecule agonists of the p53 signaling pathway (AID 651631; calls by dose curve; also: nearly all actives have a fitted effect of over 15% in size)
# Outline: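 Agonist mode screen using a stably integrated beta-lactamase gene under p53 response elements in HCT-116 cells. Compound exposure lasts 16 h at 37 °C; fluorescence intensity is measured following 2 h FRET substrate loading.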
# [2] = qHTS assay for small molecules that induce genotoxicity in human embryonic kidney cells expressing luciferase-tagged ATAD5 (AID 651632); also: nearly all actives have a fitted effect of over 15% in size
# Outline: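 HEK293T cells carrying luciferase-tagged ATAD5 were given compound or DMSO vehicle and incubated 16 hr at 37C, 5% CO2. Luciferase activity was read after 30 min at room temperature with Amplite; a rise signals genotoxic stress.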
# [3] = qHTS assay for small molecules that induce genotoxicity in human embryonic kidney cells expressing luciferase-tagged ATAD5 - cell viability (AID 651634; calls by dose curve; also: nearly all actives have a fitted effect of over 25% in size)
# Outline: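 HEK293T cells carrying luciferase-tagged ATAD5, 2,000 cells/well, exposed to compound for 15.5 hr at 37C. Viability read as live-cell protease activity by CellTiter-Fluor fluorescence after 30 min at 37C.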
# [4] = qHTS assay for small molecule disruptors of the mitochondrial membrane potential - cell viability (AID 720634; calls by dose curve;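 also: human HepG2 liver cancer cells; series mostly up to about 83 µM; nearly all actives have a fitted effect of over 20% in size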)
# Outline: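 HepG2 cells, 2,000 per well, attached overnight, then treated 1 hr at 37 C, 5% CO2. Viability read as ATP by CellTiter-Glo luminescence after 30 min at room temperature. Read in the same wells as the m-MPI membrane-potential dye assay.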
# [5] = qHTS assay for small molecule disruptors of the mitochondrial membrane potential (AID 720635); also: potency is read from the fitted curve at half-maximal effect
# Outline: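 HepG2 cells exposed to compound 1 hr at 37C, then Mito-MPS dye 30 min. Ratio read of aggregate (540/590 nm) versus monomer (490/535 nm) fluorescence.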
# [6] = qHTS assay to test for compound auto fluorescence at 590 nm (red) in HepG2 cells (AID 720674)
# Outline: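 Seeding: 2,000 HepG2 cells/well, MEM/10% FBS, overnight 37 C. Dosing: compound vs DMSO. Incubation: 1 hr, 37 C, 5% CO2. Read: fluorescence 540 ex/590 em, Rose Bengal sodium as red reference.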
# [7] = qHTS assay to test for compound auto fluorescence at 535 nm (green) in HepG2 cells (AID 720675)
# [8] = qHTS assay to test for compound auto fluorescence at 460 nm (blue) in HEK293 cells (AID 720678)
# Outline: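 Blue read-out at excitation 405 nm and emission 460 nm follows overnight compound exposure of HEK293 cells at 37C in 5% CO2. Activity is given as auto fluorescence equivalency to triamterene.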
# [9] = qHTS assay to test for compound auto fluorescence at 590 nm (red) in HEK293 cells (AID 720679)
# Outline: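 Red channel, Ex/Em 540/590nm; signal expressed as equivalency to Rose Bengal sodium. HEK293, 2,000 cells/well, 10% dialyzed FBS; 23 nL compound pinned after 4-5 hr attachment; overnight 37C/5% CO2 before reading.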
# [10] = qHTS assay for small molecule agonists of the p53 signaling pathway - cell viability (AID 651633; calls by dose curve;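 also: p53RE-bla HCT reporter cells with a stable beta-lactamase p53 reporter; series mostly up to about 83 µM; nearly all actives have a fitted effect of over 30% in size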)
# Outline: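 p53RE-bla cells were treated with compound for 16 hours at 37 C. Cytotoxicity was then measured as CellTiter-Glo luminescence after 30 min at room temperature.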
Compound,Potency [1],Potency [2],Potency [3],Potency [4],Potency [5],outcome [6],outcome [7],Potency [8],outcome [9],Potency [10],"fluorescence, relative to Rose Bengal [6]","fluorescence, % of fluorescein control [7]","fluorescence, % of triamterene [8]","fluorescence, % of fluorescent control [9]"
Cc1cccc(C(C)(C)C)c1O,inactive,inactive,inactive,inactive,inactive,inactive,inactive,inactive,inactive,–,–,–,–,–
Oc1ccc2c(c1)OCO2,inactive,inactive,–,inactive,inactive,inactive,inactive,–,inactive,inactive,–,–,–,–
COc1ccc2[nH]c(S(=O)Cc3ncc(C)c(OC)c3C)nc2n1 (stereo not given),inactive,inactive,inactive,inactive,inactive,inactive,inactive,inactive,inactive,–,–,–,–,–
Cn1c(N)nc2nc[nH]c2c1=O,inactive,inactive,inactive,inactive,inactive,–,inactive,inactive,inactive,–,–,–,–,–
O=S(=O)(O)c1ccc(O)c2ncccc12,inactive,inactive,–,inactive,inactive,–,inactive,inactive,inactive,inactive,–,–,–,–
N#Cc1cc2ccccc2c2ccccc12,inactive,inactive,–,–,38.8 µM (active),inactive,inactive,inactive,inactive,inactive,–,–,–,–
Cn1c(=O)c2c(ncn2CC(O)CO)n(C)c1=O (stereo not given),inactive,inactive,inactive,inactive,inactive,–,–,–,–,–,0.442% [at 18.6 µM],-0.21% [at 18.6 µM],-0.206% [at 18.6 µM],-0.424% [at 18.6 µM]
Nc1nc(CC(=O)O)cs1,inactive,inactive,inactive,inactive,inactive,inactive,inactive,inactive,–,–,–,–,–,–
C[Si](C)O[Si](C)(C)O[Si](C)(C)O[Si](C)C,inactive,inactive,–,inactive,–,inactive,inactive,inactive,inactive,inactive,–,–,–,–
CCCCCCCCCCCCCCCBr,inactive,inactive,–,inactive,–,inactive,inactive,inactive,inactive,inactive,–,–,–,–
CC/C(=C\C(=N/O)C(N)=O)C(C)[N+](=O)[O-] (stereo not given),inactive,inactive,–,inactive,inactive,inactive,inactive,inactive,inactive,inactive,–,–,–,–
CCCCCCCCN(C)C,inactive,inactive,–,inactive,inactive,–,inactive,inactive,inactive,inactive,–,–,–,–
CCCC(=O)OCC,inactive,inactive,–,inactive,–,inactive,inactive,inactive,inactive,inactive,–,–,–,–
Cc1ccc(C(=O)C(C)CN2CCCCC2)cc1 (stereo not given),inactive,inactive,–,inactive,inactive,–,inactive,inactive,inactive,inactive,–,–,–,–
N=C(N=C(N)N)N1CCOCC1,inactive,inactive,–,inactive,inactive,–,–,–,–,inactive,0.372% [at 18.6 µM],-0.084% [at 18.6 µM],-0.223% [at 18.6 µM],0.0856% [at 18.6 µM]
CCOc1ccc2[nH]cc(C(=O)NCc3ccccc3)c(=O)c2n1,–,inactive,inactive,inactive,8.63 µM (active),inactive,inactive,inactive,inactive,inactive,–,–,–,–
Cc1occc1S,–,inactive,inactive,inactive,inactive,inactive,inactive,–,inactive,inactive,–,–,–,–
CN(C)CC[C@@H](c1ccc(Br)cc1)c1ccccn1,–,inactive,inactive,inactive,inactive,inactive,inactive,inactive,inactive,inactive,–,–,–,–
CCC(=O)OC(C)(C)C1CC=C(C)CC1 (stereo not given),inactive,inactive,inactive,inactive,–,–,inactive,–,inactive,–,–,–,–,–
Oc1ccc(Cc2ccccc2)cc1,–,inactive,inactive,inactive,14.2 µM (active),–,inactive,inactive,inactive,inactive,–,–,–,–
